From PubChem BioAssay
Rows were chosen to be rich in hits. Some 7.3% of all compounds tested hit in one or more screens of this group.
VP16 counter: VP16 counterscreen qHTS for inhibitors of ROR gamma transcriptional activity; 310,000 compounds, 3.5% hits; AID 2546, 2010; Drosophila S2 Gal4-VP16 UAS-luciferase, luminescence, 20 h; Potency, µM (doses to about 53.6 µM), inactives show top-dose activity, negative = inhibition, actives largely listed as inhibitors;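 note: Gal4-VP16 expression switched on by copper sulfate through the metallothionein promoter; nearly all actives have a fitted effect of over 50% in size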
Tau fibril FP: qHTS for Inhibitors of Tau Fibril Formation, Fluorescence Polarization. Microtubule-associated protein tau (Homo sapiens), P10636. K18 P301L tau heparin fibrillization, Alexa594 FP, 6 h. Potency, µM (highest dose often 57.7 µM), inactives show at the highest dose activity, negative = inhibition, actives largely listed as inhibitors. 280,000 compounds, 0.39% hits; note: nearly all actives have a fitted effect of over 55% in size
Target sequence (P10636 561-689 P618L limits assumed): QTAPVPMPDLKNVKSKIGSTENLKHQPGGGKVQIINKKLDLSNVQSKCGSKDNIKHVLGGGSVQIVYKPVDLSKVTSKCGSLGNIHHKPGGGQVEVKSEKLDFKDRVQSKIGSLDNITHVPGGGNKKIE
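Read-out: fluorescence polarization of Alexa 594-labeled tau (0.24 uM), 555 nm excitation, 632 nm emission. Mixtures held 15 uM unlabeled K18 P301L, compound and 20 uM heparin, pH 7 acetate buffer, incubated 6 hr at 37 C.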
RORgamma inh: qHTS for inhibitors of ROR gamma transcriptional activity | Nuclear receptor ROR-gamma (Mus musculus), P51450 | Drosophila S2 Gal4-RORgamma UAS-luciferase reporter, 20 h | Potency, µM (series often up to 53.6 µM), inactives show at the highest dose activity change, negative = inhibition, most hits filed as inhibitors | 310,000 compounds, 5.4% hits; note: nearly all actives have a fitted effect of over 60% in size
Target sequence (P51450 whole entry, looked up, the tested form may be a part): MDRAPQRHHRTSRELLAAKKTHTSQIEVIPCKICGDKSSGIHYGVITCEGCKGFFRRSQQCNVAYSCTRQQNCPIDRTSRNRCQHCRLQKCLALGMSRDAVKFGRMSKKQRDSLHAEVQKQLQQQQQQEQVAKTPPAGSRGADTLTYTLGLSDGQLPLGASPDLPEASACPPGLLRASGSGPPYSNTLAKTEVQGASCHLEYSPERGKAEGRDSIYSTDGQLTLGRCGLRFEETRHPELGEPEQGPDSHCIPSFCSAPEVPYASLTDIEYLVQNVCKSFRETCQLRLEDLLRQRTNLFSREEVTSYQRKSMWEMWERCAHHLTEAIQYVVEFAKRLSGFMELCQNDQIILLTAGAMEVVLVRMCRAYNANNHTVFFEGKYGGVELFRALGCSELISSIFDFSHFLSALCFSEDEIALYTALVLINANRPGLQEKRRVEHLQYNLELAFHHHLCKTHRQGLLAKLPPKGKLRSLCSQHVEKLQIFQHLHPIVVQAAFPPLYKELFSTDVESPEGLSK
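Stably transfected Drosophila Schneider cells are the test system, with ROR gamma fused to Gal4 and luciferase under UAS control; luminescence is read after 20 hr of 700 uM copper sulfate induction at ambient temperature.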
Tau fluor counter: Counterscreen qHTS for Inhibitors of Tau Fibril Formation, Fluorescence Polarization | tau K18 P301L Alexa594 fluorescence, heparin fibrillization | Potency, µM (doses to about 57.7 µM), inactives show at the highest dose activity change, negative = decrease | 280,000 compounds, 0.93% hits | AID 1463, 2008; note: nearly all actives have a fitted effect of over 55% in size
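Human K18 P301L tau (15 uM unlabeled plus 0.24 uM Alexa 594-labeled, final) in 100 mM sodium acetate pH 7 was mixed with compound and 20 uM heparin and incubated 6 hr at 37 C.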
Tau ThT inhib: qHTS for Inhibitors of Tau Fibril Formation, Thioflavin T Binding; Microtubule-associated protein tau (Homo sapiens), P10636; recombinant tau K18 P301L (four-repeat tau fragment), heparin-induced fibrillization, ThT fluorescence; Potency, µM (doses to about 57.4 µM), without a hit: at the top dose activity, negative = inhibition, usual class: inhibitors; 270,000 compounds, 2.1% hits; note: nearly all actives have a fitted effect of over 55% in size
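K18 P301L tau (15 uM + 0.24 uM Alexa 594-tagged), heparin 20 uM, NaOAc pH 7, 6 h 37 C; ThT 30 uM, 1 h RT, ex 450/em 510 nm.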
Numbers without * were called inactive; [ ] = remark or other dose. Calls come from the whole dose curve; as a rule, active = well fitted curve in the direction sought with a large enough effect; inconclusive = small, poorly fitted or top-dose-only effect, or another doubt; inactive = no such curve, though single readings can be large; an effect the other way counts as inactive or inconclusive. % is set by controls: 0 for no effect and ±100 for the full control effect; potency is the fitted concentration of half-maximal effect.

Cn1cnnc1Sc1ccc(/C=C/C(=O)c2ccc(O)cc2)cc1[N+](=O)[O-] was read as VP16 counter inconclusive, Tau fibril FP 1.5%, RORgamma inh 10µM*, Tau fluor counter inconclusive and Tau ThT inhib 14.1µM*.
For COCCCNC(=O)c1ccc2c(=O)n(Cc3ccc4c(c3)OCO4)c(=S)[nH]c2c1 the results were VP16 counter inconclusive, Tau fibril FP -7.6%, RORgamma inh -28.3%, Tau fluor counter -16.4% and Tau ThT inhib -14.2%.
Screening N#C/C(=C/c1ccc(-c2ccccc2[N+](=O)[O-])o1)C(N)=O returned VP16 counter -5.9%, Tau fibril FP -5.9%, RORgamma inh 8.4%, Tau fluor counter -5.4% and Tau ThT inhib -4.7%.
`CC1CCN(C(=O)CSc2nc3ccccc3nc2Cc2ccccc2)CC1` gave Tau fibril FP 9.7%, Tau fluor counter -4.4% and Tau ThT inhib -8.9%.
O=C(Cc1cccc2ccccc12)N/N=C/c1ccc(Sc2cccc3cccnc23)o1 was read as VP16 counter inconclusive, Tau fibril FP -14.0%, RORgamma inh inconclusive, Tau fluor counter inconclusive and Tau ThT inhib -17.1%.
Screening Cc1ccccc1C(=O)Nc1cccc(C(=O)N/N=C/c2cc(Cl)cc([N+](=O)[O-])c2O)c1 returned VP16 counter 2.51µM*, Tau fibril FP 6.9%, RORgamma inh 1.12µM*, Tau fluor counter inconclusive and Tau ThT inhib 3.98µM*.
`Cc1cccc(CNc2ncncc2-c2cccc(NS(C)(=O)=O)c2)c1` gave VP16 counter 1.5%, Tau fibril FP -7.8%, RORgamma inh -34.6%, Tau fluor counter -13.9% and Tau ThT inhib -13.3%.
For CCn1c2ccccc2c2n[nH]c(=S)nc21 the results were VP16 counter 8.91µM* and RORgamma inh 3.98µM*.
For O=C(O)c1cc(-c2ccco2)nc2ccccc12 the results were VP16 counter -10.0%, Tau fibril FP -3.7%, RORgamma inh -22.5%, Tau fluor counter -10.1% and Tau ThT inhib -14.4%.
Screening CCn1c(COc2cccc(C)c2)nc2ccccc21 returned VP16 counter inconclusive, Tau fibril FP -1.4%, RORgamma inh 10µM*, Tau fluor counter -12.3% and Tau ThT inhib inconclusive.
For CCOC(=O)c1csc(NC(=O)c2ccccc2)n1 the results were VP16 counter -3.4%, Tau fibril FP 1.8%, RORgamma inh inconclusive, Tau fluor counter -7.4% and Tau ThT inhib -10.8%.
`Cc1ccc(NC(=O)c2c(NC(=O)Cc3ccccc3)sc3c2CCC3)cc1` gave Tau fibril FP -8.5%, Tau fluor counter -17.4% and Tau ThT inhib -10.1%.
Screening O=C(N/N=C/C=C/c1ccc([N+](=O)[O-])cc1)C1COc2ccccc2O1 (configuration not stated) returned VP16 counter 11.2µM*, Tau fibril FP 5.0%, RORgamma inh 10µM*, Tau fluor counter 15.8µM*[quencher] and Tau ThT inhib 4.47µM*.
For N#C/C(=C\c1ccc(O)c(Br)c1)C(=O)NCc1ccccc1 the results were VP16 counter 2.6%, Tau fibril FP 2.6%, RORgamma inh 33.1%, Tau fluor counter -7.7% and Tau ThT inhib -4.0%.
For S=c1[nH]c(-c2ccccc2)cn1/N=C/c1ccc(Br)cc1 the results were VP16 counter 7.08µM*, Tau fibril FP -0.1%, RORgamma inh 0.398µM*, Tau fluor counter -23.5% and Tau ThT inhib inconclusive.
For Cc1ccc(-c2cc(O)cc3sc(=O)oc23)cc1C the results were VP16 counter -13.6%, Tau fibril FP 22.4µM*, RORgamma inh 1.4%, Tau fluor counter 15.8µM*[quencher] and Tau ThT inhib inconclusive.
`COC(=O)c1ccc(COc2ccc(/C=N/NC(N)=S)cc2)o1` gave VP16 counter inconclusive, Tau fibril FP -3.0%, RORgamma inh 11.2µM*, Tau fluor counter -19.2% and Tau ThT inhib -12.6%.
For COc1cccc(N2CCN(c3ncnc4c3[nH]c3ccccc34)CC2C)c1 (configuration not stated) the results were VP16 counter 14.1µM*, Tau fibril FP inconclusive, RORgamma inh inconclusive, Tau fluor counter 14.1µM*[quencher] and Tau ThT inhib inconclusive.
Screening CN1CCO/C1=C(\C(Cl)=C(Cl)Cl)[N+](=O)[O-] returned VP16 counter 1.5%, Tau fibril FP -0.4%, RORgamma inh 12.8%, Tau fluor counter -6.4% and Tau ThT inhib -8.2%.
For O=C(COc1ccc(Cl)cc1)OCCNC12CC3CC(CC(C3)C1)C2 the results were VP16 counter -10.3% and RORgamma inh 2.8%.
For C(=N\Nc1nc2ccccc2[nH]1)/c1ccncc1 the results were VP16 counter inconclusive, Tau fibril FP inconclusive, RORgamma inh 15.4%, Tau fluor counter -21.7% and Tau ThT inhib inconclusive.
`CCN(CC)c1ccc(NC(=O)Nc2cccc(C(C)=O)c2)cc1` gave VP16 counter inconclusive, Tau fibril FP 13.3%, RORgamma inh 7.94µM*, Tau fluor counter 17.8µM*[quencher] and Tau ThT inhib inconclusive.
`Cc1nc2cc(C(=O)O)ccc2n1-c1ccc(C(C)C)cc1` gave Tau fibril FP -4.0%, Tau fluor counter -6.6% and Tau ThT inhib -12.9%.
`CCn1c(SCC(=O)N/N=C/c2c[nH]c3ccccc23)nnc1-c1ccc(C(C)(C)C)cc1` gave VP16 counter -26.9%, Tau fibril FP -3.9%, RORgamma inh -0.4%, Tau fluor counter 17.8µM*[quencher] and Tau ThT inhib inconclusive.
`CC(C)N1CCN(c2ccc(C(=O)c3c(-c4ccc(O)cc4)sc4cc(O)ccc34)cc2)CC1` gave VP16 counter inconclusive and RORgamma inh -5.5%.
Cc1c(CCC(=O)NCCC(=O)O)c(=O)oc2c(C)c3oc4c(c3cc12)CCCC4 was read as VP16 counter -21.1% and RORgamma inh -25.2%.
Screening Cc1cc(C(=O)N/N=C/c2ccc([N+](=O)[O-])s2)c2ccccc2n1 returned VP16 counter 3.55µM* and RORgamma inh 5.62µM*.
`COc1ccccc1/C=N/NC(=O)c1cccc2ccccc12` gave VP16 counter 6.7% and RORgamma inh -40.3%[1.91 µM].
O=C1CC(=O)N(CCc2ccccc2)C(=O)N1CCc1ccccc1 was read as VP16 counter -5.6%, Tau fibril FP inconclusive, RORgamma inh inconclusive, Tau fluor counter -25.8% and Tau ThT inhib 28.2µM*.
Screening Cn1cc(-c2nc3cnc(N4CCNCC4)nc3n(C)c2=O)c2ccccc21 returned VP16 counter 11.2µM* and RORgamma inh 10µM*.
